# Test results published in the supplement of paper PMC7156485.
# ± gives the standard deviation of the averaged measurements.
# Assays:
# Details in all cases: concentration: 10 µM; 24 h
# HCC1569 [1] = assay: cell number relative to DMSO (% of DMSO); higher = more cells (less growth inhibition / toxicity)
# Method in brief: (§1)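 Compounds were applied at 10 µM for 24 h at 37 °C, in triplicate, to HCC1569 and TDF cells. The cells were then fixed and stained for H1.0, and nuclei were counterstained with DAPI. Nuclear H1.0 intensity or cell number is reported relative to the plate control as a percent, taking the median of replicates. Smoothing for positional effects was applied to HCC1569 values only.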
# TDF [2] = assay: as above
# Method in brief: as §1
# TDF [3] = assay: H1.0 immunofluorescence intensity relative to DMSO (% of DMSO); higher = stronger H1.0 induction, active = 120 or more
# Method in brief: as §1
# HCC1569 [4] = assay: H1.0 immunofluorescence intensity relative to DMSO (% of DMSO); higher = stronger H1.0 induction, active = 140 or more
# Method in brief: as §1
# 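Throughout, for H1.0 immunofluorescence intensity relative to DMSO: TDF is a line of transformed human dermal fibroblasts of mesenchymal origin.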
# 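Throughout, for cell number relative to DMSO: TDF denotes transformed human dermal fibroblasts of mesenchymal origin.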
Compound,cell number (HCC1569 [1]),cell number (TDF [2]),H1.0 immunofluorescence intensity (TDF [3]),H1.0 immunofluorescence intensity (HCC1569 [4])
C1CCC(NC2CCCCC2)CC1,96.5,102,93.9 (inactive),100 (inactive)
"O=c1cccc2n1CC1CNCC2C1 (single isomer, unassigned; (-)) [(-)-Cytisine]",103,85.2,102 (inactive),96.6 (inactive)
Cl.OCc1cnc[nH]1 [4-Imidazolemethanol hydrochloride],99.6,102,93.3 (inactive),94.1 (inactive)
CN1[C@@H]2CC[C@H]1C[C@@H](OC(=O)[C@H](CO)c1ccccc1)C2 [L-Hyoscyamine],100,117,95 (inactive),96.2 (inactive)
CC(Cc1ccc2c(c1)OC(C(=O)[O-])(C(=O)[O-])O2)NCC(O)c1cccc(Cl)c1.[Na+].[Na+] (configuration not stated),97.5,106,88.7 (inactive),95.9 (inactive)
Br.CCCN(CCC)C1CCc2cccc(O)c2C1 (stereo not drawn) [R-(+)-8-Hydroxy-DPAT hydrobromide],99.2,90.1,105 (inactive),96.5 (inactive)
CCCCCC(C=CC=CCCCCCCCCCC(=O)O)OO (configuration not stated),111,92.8,94.4 (inactive),103 (inactive)
CN1CCC2(CCN3CCc4c(oc5ccccc45)C3C2)N(C)C1=O.Cl (configuration not stated),102,91,95 (inactive),110 (inactive)
Cc1cc2c(C(C)C)c(O)c(O)c(C=O)c2c(O)c1-c1c(C)cc2c(C(C)C)c(O)c(O)c(C=O)c2c1O [Gossypol],80.6 ± 22,99.6 ± 5.5,92.2 (inactive),103 (inactive)
O=C(O)C(=O)c1cn(Cc2ccccc2)c2ccc(-c3ccc(OC(F)(F)F)cc3)cc12,99.9,106,94 (inactive),99.4 (inactive)
CC1=C2CC3C(CC=C4CC(O)CCC43C)C2CCC12OC1CC(C)CNC1C2C (configuration not stated) [Cyclopamine],104,107,94.9 (inactive),92 (inactive)
CC12C(=O)OC(=O)C1(C)C1CCC2O1 (configuration not stated) [Cantharidin],20.6 ± 2.2,10.9 ± 0.21,210 (active),187 (active)
COc1cccc(C2(O)CCCCC2CN(C)C)c1 (configuration not stated) [Tramadol],100,97.7,99.3 (inactive),109 (inactive)
CC(N)C(=O)OC(C)(C)Cc1ccc(Cl)cc1.Cl (configuration not stated) [Alaproclate hydrochloride],102,111,88.2 (inactive),88.6 (inactive)
CC[NH+](CC)CC.Nc1ncnc2c1ncn2C1OC2COP([O-])(=S)OC2C1O (configuration not stated) [Rp-cAMPS triethylamine],103,113,86 (inactive),88.3 (inactive)
CN1C2CC(=O)CC1C(O)C2 (configuration not stated) [6-Hydroxytropinone],103,111,88.5 (inactive),89.2 (inactive)
Cl.Oc1ccc2c3c1OC1c4[nH]c5ccccc5c4CC4(O)C(C2)N(CC2CC2)CCC314 (configuration not stated) [Naltrindole hydrochloride],101,99.3,96.4 (inactive),114 (inactive)
CCCCCCCCCCCCCC(=O)OC1C(C)C2(O)C(C=C(CO)CC3(O)C(=O)C(C)=CC32)C2C(C)(C)C12OC(C)=O (configuration not stated) [Phorbol 12-myristate 13-acetate],99 ± 4.3,74.6 ± 8.8,125 (active),125 (inactive)
CC(=O)OCC12CCC(C)=CC1OC1C(O)C(OC(C)=O)C2(C)C12CO2 (configuration not stated) [Diacetoxyscirpenol],56.8,13.6,128 (active),95.6 (inactive)
CC12CCC3C(CC=C4CC(O)CCC43C)C1CCC2=O (configuration not stated) [Dehydroepiandrosterone],105,107,99.7 (inactive),93.6 (inactive)
NC(Cc1cc(O)c(O)cc1O)C(=O)O (racemic) [6-Hydroxy-DL-DOPA],98.2,96.2,97 (inactive),93.8 (inactive)
CC1OC(=O)C(C(C)C)NC(=O)C(C(C)C)OC(=O)C(C(C)C)NC(=O)C(C)OC(=O)C(C(C)C)NC(=O)C(C(C)C)OC(=O)C(C(C)C)NC(=O)C(C)OC(=O)C(C(C)C)NC(=O)C(C(C)C)OC(=O)C(C(C)C)NC1=O (configuration not stated) [Valinomycin],65,56.8,108 (inactive),174 (active)
Br.COC(=O)C1=CCCN(C)C1,102,112,89.8 (inactive),82.8 (inactive)
